# Test system: STK35
# Settings: concentration: 1 μM, replicates: in singlicate; n = 1
# 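Further: KINOMEscan kinase panel screen.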
row,SMILES,%Inh [%]
1,Cc1ccccc1-c1cc(-c2c[nH]nc2-c2ccccn2)ccn1 [GW680061],0
2,Cl.Cl.Cl.N#Cc1ccc(CCNc2nccc(-c3cccc(CN4CCNCC4)c3)n2)cc1 [GSK2137462],0
3,COc1cc2ncnc(Nc3cccc(Br)c3)c2cc1OC.Cl [GI230329],0
4,CCc1ccc(-c2ccc3c(c2)-c2n[nH]cc2S(=O)(=O)N3C)cc1,15
5,CNc1nc(-c2ccc3c(N)n[nH]c3c2)cc(N2C[C@@H](C(=O)NC3CCCCC3)OC[C@H]2C)n1 [GSK2375584],0
6,NS(=O)(=O)c1cccc(N/C=C2\C(=O)Nc3ccc(S(=O)(=O)Cc4c(Cl)cccc4Cl)cc32)c1 [GSK398099],0
7,COc1ccc(CSc2nnc(-c3ccc4ncsc4c3)o2)cc1C(F)(F)F,0
8,O=C(Nc1n[nH]c2nc(-c3ccco3)c(Br)cc12)C1CCN(Cc2ccccc2)C1.O=C(O)[C@H](O)[C@@H](O)C(=O)O (stereo not drawn) [SB-742034],0
9,CS(=O)(=O)CCNCc1nc(-c2ccc3ncnc(Nc4ccc5c(cnn5Cc5ccccc5)c4)c3c2)cs1.Cl.Cl [GW569716],0
10,Cc1ccc(NC(=O)Nc2ccc(Cl)cc2)cc1-c1ccc(C(=O)Nc2ccncc2)cc1 [GSK1398472],0
11,CC[C@@H]1CO[C@H](C(=O)Nc2ccccc2)CN1c1cc(-c2ccc3c(N)n[nH]c3c2)nc(NC)n1 [GSK2376236],0
12,COC(=O)c1cccc(NC(=O)NC2CCN(c3ccnc(Nc4ccc(F)cc4)n3)C2)c1 (stereo not drawn) [GSK1379725],0
13,O=c1cc(N2CCOCC2)nc2n(Cc3cccc(Cl)c3Cl)c3ccccc3n12 [GSK2299009],14
14,COc1ccc(Nc2nccc(N3CCC(NC(=O)C(C)c4ccc(Cl)cc4)CC3)n2)cc1 (stereo not drawn) [GSK1379812],0
15,Nc1ncnc2occ(-c3ccc4c(c3)CCN4C(=O)Cc3cc(F)ccc3F)c12 [GSK2645446],0
16,Cc1c(Cn2c3ccccc3n3c(=O)cc(N4CCOCC4)nc23)cccc1C(F)(F)F [GSK2306394],0
17,COc1ccc(Nc2nccc(N3CCC(NC(=O)c4cc5ccccc5s4)C3)n2)cc1 (stereo not drawn) [GSK1379738],0
18,Cn1cncc1C(=O)NC1CCN(c2ccnc(Nc3ccc(F)cc3)n2)C1 (stereo not drawn) [GSK1379717],0

row,SMILES,%Inh [%]
1,CC(=O)c1cccc(NC(=O)NC2CCN(c3ccnc(Nc4ccc(F)cc4)n3)C2)c1 (stereo not drawn) [GSK1379710],1
2,COc1cccc(C2=C(Nc3cc(Cl)c(O)c(Cl)c3)C(=O)NC2=O)c1 [SB-390767],0
3,COc1cccc(CNC(=O)NC2CCN(c3ccnc(Nc4ccc(F)cc4)n3)C2)c1 (stereo not drawn) [GSK1379723],5
4,Fc1ccc(-c2nn3cccc(F)c3c2-c2ccncc2)cc1 [GW475620],0
5,CSc1ccc(-c2nc3n(c2-c2ccncc2)CCC3)cc1 [SKF-105561],3
6,COc1ccc(CSc2nnc(-c3ccc4nccn4c3)o2)cc1C(F)(F)F,16
7,O=C1NC(=O)C(c2ccc(Cl)cc2)=C1Nc1ccc(O)cc1 [SB-340867],0
8,CC(=O)c1c(C)c2cnc(Nc3ccc(N4CCNCC4)cn3)nc2n(C2CCCC2)c1=O,8
9,CNCc1ccc2nc(NC(=O)c3ccc(C(C)(C)C)cc3)cn2c1,0
10,CNc1nc(-c2ccc3c(N)n[nH]c3c2)cc(N2C[C@@H](C(=O)Nc3ccccc3)CC[C@H]2C)n1 [GSK2298859],0
11,COC(=O)c1cccc(NC(=O)NC2CCN(c3ccnc(Nc4ccc(OC)cc4)n3)C2)c1 (stereo not drawn) [GSK1379746],0
12,Cc1ccccc1Cn1ccn2c(=O)cc(N3CCOCC3)nc12 [GSK2269905],0
13,Nc1cccc(-c2ccc3c(N)n[nH]c3c2)n1 [GSK2192730],0
14,COc1ccc(CSc2nnc(-c3ccc4c(c3)CCO4)o2)cc1,0
15,COC(=O)C(Cc1ccccc1)NC(=O)NC1CCN(c2ccnc(Nc3ccc(F)cc3)n2)C1 (stereo not drawn) [GSK1379714],0
16,c1ccc(-c2ccnc3[nH]ccc23)cc1 [SB-693578],32
17,Cc1nccc(-c2c(-c3ccc(F)cc3)ncn2CCCN2CCOCC2)n1.Cl [SB-282975],0
18,COc1nccc(-c2c(-c3ccc(F)cc3)ncn2CCCN2CCOCC2)n1 [SB-282852],0

# Test system: STK36
# Settings: concentration: 1 μM, replicates: in singlicate; n = 1
row,SMILES,%Inh [%]
1,Cc1ccccc1-c1cc(-c2c[nH]nc2-c2ccccn2)ccn1 [GW680061],0
2,Cl.Cl.Cl.N#Cc1ccc(CCNc2nccc(-c3cccc(CN4CCNCC4)c3)n2)cc1 [GSK2137462],0
3,COc1cc2ncnc(Nc3cccc(Br)c3)c2cc1OC.Cl [GI230329],0
4,CCc1ccc(-c2ccc3c(c2)-c2n[nH]cc2S(=O)(=O)N3C)cc1,0
5,CNc1nc(-c2ccc3c(N)n[nH]c3c2)cc(N2C[C@@H](C(=O)NC3CCCCC3)OC[C@H]2C)n1 [GSK2375584],22
6,NS(=O)(=O)c1cccc(N/C=C2\C(=O)Nc3ccc(S(=O)(=O)Cc4c(Cl)cccc4Cl)cc32)c1 [GSK398099],0
7,COc1ccc(CSc2nnc(-c3ccc4ncsc4c3)o2)cc1C(F)(F)F,0
8,O=C(Nc1n[nH]c2nc(-c3ccco3)c(Br)cc12)C1CCN(Cc2ccccc2)C1.O=C(O)[C@H](O)[C@@H](O)C(=O)O (stereo not drawn) [SB-742034],29
9,CS(=O)(=O)CCNCc1nc(-c2ccc3ncnc(Nc4ccc5c(cnn5Cc5ccccc5)c4)c3c2)cs1.Cl.Cl [GW569716],0
10,Cc1ccc(NC(=O)Nc2ccc(Cl)cc2)cc1-c1ccc(C(=O)Nc2ccncc2)cc1 [GSK1398472],1
11,CC[C@@H]1CO[C@H](C(=O)Nc2ccccc2)CN1c1cc(-c2ccc3c(N)n[nH]c3c2)nc(NC)n1 [GSK2376236],0
12,COC(=O)c1cccc(NC(=O)NC2CCN(c3ccnc(Nc4ccc(F)cc4)n3)C2)c1 (stereo not drawn) [GSK1379725],0
13,O=c1cc(N2CCOCC2)nc2n(Cc3cccc(Cl)c3Cl)c3ccccc3n12 [GSK2299009],0
14,COc1ccc(Nc2nccc(N3CCC(NC(=O)C(C)c4ccc(Cl)cc4)CC3)n2)cc1 (stereo not drawn) [GSK1379812],18
15,Nc1ncnc2occ(-c3ccc4c(c3)CCN4C(=O)Cc3cc(F)ccc3F)c12 [GSK2645446],0
16,Cc1c(Cn2c3ccccc3n3c(=O)cc(N4CCOCC4)nc23)cccc1C(F)(F)F [GSK2306394],0
17,COc1ccc(Nc2nccc(N3CCC(NC(=O)c4cc5ccccc5s4)C3)n2)cc1 (stereo not drawn) [GSK1379738],0
18,Cn1cncc1C(=O)NC1CCN(c2ccnc(Nc3ccc(F)cc3)n2)C1 (stereo not drawn) [GSK1379717],0

row,SMILES,%Inh [%]
1,CC(=O)c1cccc(NC(=O)NC2CCN(c3ccnc(Nc4ccc(F)cc4)n3)C2)c1 (stereo not drawn) [GSK1379710],0
2,COc1cccc(C2=C(Nc3cc(Cl)c(O)c(Cl)c3)C(=O)NC2=O)c1 [SB-390767],0
3,COc1cccc(CNC(=O)NC2CCN(c3ccnc(Nc4ccc(F)cc4)n3)C2)c1 (stereo not drawn) [GSK1379723],0
4,Fc1ccc(-c2nn3cccc(F)c3c2-c2ccncc2)cc1 [GW475620],28
5,CSc1ccc(-c2nc3n(c2-c2ccncc2)CCC3)cc1 [SKF-105561],16
6,COc1ccc(CSc2nnc(-c3ccc4nccn4c3)o2)cc1C(F)(F)F,10
7,O=C1NC(=O)C(c2ccc(Cl)cc2)=C1Nc1ccc(O)cc1 [SB-340867],11
8,CC(=O)c1c(C)c2cnc(Nc3ccc(N4CCNCC4)cn3)nc2n(C2CCCC2)c1=O,0
9,CNCc1ccc2nc(NC(=O)c3ccc(C(C)(C)C)cc3)cn2c1,11
10,CNc1nc(-c2ccc3c(N)n[nH]c3c2)cc(N2C[C@@H](C(=O)Nc3ccccc3)CC[C@H]2C)n1 [GSK2298859],0
11,COC(=O)c1cccc(NC(=O)NC2CCN(c3ccnc(Nc4ccc(OC)cc4)n3)C2)c1 (stereo not drawn) [GSK1379746],0
12,Cc1ccccc1Cn1ccn2c(=O)cc(N3CCOCC3)nc12 [GSK2269905],0
13,Nc1cccc(-c2ccc3c(N)n[nH]c3c2)n1 [GSK2192730],0
14,COc1ccc(CSc2nnc(-c3ccc4c(c3)CCO4)o2)cc1,0
15,COC(=O)C(Cc1ccccc1)NC(=O)NC1CCN(c2ccnc(Nc3ccc(F)cc3)n2)C1 (stereo not drawn) [GSK1379714],31
16,c1ccc(-c2ccnc3[nH]ccc23)cc1 [SB-693578],0
17,Cc1nccc(-c2c(-c3ccc(F)cc3)ncn2CCCN2CCOCC2)n1.Cl [SB-282975],10
18,COc1nccc(-c2c(-c3ccc(F)cc3)ncn2CCCN2CCOCC2)n1 [SB-282852],0

# Reference: article PMC5540273 (PLoS ONE, 2017)
